Reference: PubChem BioAssay (Tox21)
Results filed as inconclusive are left out. Activity calls are given as the source filed them. Unless noted, the call rests on the fitted dose curve.

Legend:
[1] = Nuclear factor erythroid 2-related factor 2/antioxidant responsive element (Nrf2/ARE) small molecule agonists: qHTS cell viability counter screen in human keratinocytes (AID 1919968; active means well fitted curve in the direction sought with a large enough effect in the repeat runs; an effect the other way counts as inactive or inconclusive; further: nearly all actives have a fitted effect of over 55% in size)
How it was run: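 Cells of the KeratinoSens line were plated at 1,500 per well and left for 5 h before compound transfer from DMSO stocks. After a 23 h incubation (37 C, 5% CO2), CellTiter-Fluor was added. Signal was taken as fluorescence intensity 1 h later.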

[2] = Nuclear factor erythroid 2-related factor 2/antioxidant responsive element (Nrf2/ARE) small molecule agonists: luciferase reporter gene qHTS assay in human keratinocytes (AID 1919969); further: nearly all actives have a fitted effect of over 35% in size
[3] = molecular target: Gonadotropin-releasing hormone receptor (Homo sapiens) (UniProt P30968); experiment: Human gonadotropin-releasing hormone receptor (GnRHR) small molecule agonists, calcium flux assay in GnRHR-HEK293 cells (AID 1920063); further: nearly all actives have a fitted effect of over 35% in size
Sequence of Gonadotropin-releasing hormone receptor (Homo sapiens) (P30968 whole entry, looked up): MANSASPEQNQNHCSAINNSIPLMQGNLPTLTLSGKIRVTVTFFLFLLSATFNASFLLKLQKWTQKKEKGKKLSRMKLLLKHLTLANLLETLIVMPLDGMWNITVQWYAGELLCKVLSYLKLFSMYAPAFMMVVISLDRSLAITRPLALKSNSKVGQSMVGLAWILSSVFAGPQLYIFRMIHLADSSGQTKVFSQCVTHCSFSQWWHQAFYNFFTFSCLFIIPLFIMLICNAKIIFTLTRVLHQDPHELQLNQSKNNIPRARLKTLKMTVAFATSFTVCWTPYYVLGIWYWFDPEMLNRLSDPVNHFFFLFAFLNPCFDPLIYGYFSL
How it was run: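 Compounds dissolved in DMSO are pin-transferred onto dye-loaded GnRHR-HEK293 cells, which were seeded 18 h before at 37 C/5% CO2. Calcium signal is read as fluorescence intensity at 1 s intervals for 3 min.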

[4] = molecular target: KiSS-1 receptor (Homo sapiens) (UniProt Q969F8); experiment: Human kisspeptin (KISS1R) small molecule agonists, calcium flux assay in KISS1R-HEK293 cells (AID 1920064; active means well fitted curve in the direction sought with a large enough effect in the repeat runs; an effect the other way counts as inactive or inconclusive)
Sequence of KiSS-1 receptor (Homo sapiens) (Q969F8 whole entry, looked up): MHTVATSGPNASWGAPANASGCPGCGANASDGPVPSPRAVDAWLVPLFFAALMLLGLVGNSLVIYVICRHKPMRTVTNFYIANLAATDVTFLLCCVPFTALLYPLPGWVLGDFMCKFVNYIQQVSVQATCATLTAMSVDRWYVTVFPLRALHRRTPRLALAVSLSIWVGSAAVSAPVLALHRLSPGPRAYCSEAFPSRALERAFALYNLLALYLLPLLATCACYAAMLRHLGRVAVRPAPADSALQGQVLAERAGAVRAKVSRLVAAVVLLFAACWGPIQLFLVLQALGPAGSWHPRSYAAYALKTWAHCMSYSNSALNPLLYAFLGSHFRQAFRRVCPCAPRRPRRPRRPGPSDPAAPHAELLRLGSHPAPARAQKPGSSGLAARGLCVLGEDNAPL
How it was run: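 Cell line: HEK293, stable human KISS1R. Dye loading 1 h at 37 C after 18 h culture. Read: kinetic fluorescence, 480/540 nm, 3 min at 1 s intervals.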

[5] = G protein-coupled receptor (GPCR) small molecule agonists, calcium flux assay: HEK293 wild type cell line counter screen (AID 1920065)
How it was run: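 Tox21 10K compounds, 15 concentrations each in triplicate, pin-transferred in DMSO onto dye-loaded cells; kinetic read at 480/540 nm for 3 min, 1 s intervals.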

[6] = p53 small molecule agonists, cell-based qHTS assay with human liver microsomes (AID 1963577)
How it was run: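 p53RE-bla reporter cells were pre-incubated 5 h at 37 C, then treated with compounds plus human liver microsomes (0.5 mg/mL final) and NADPH (0.5 mg/mL final) for 16 h at 37 C. Beta-lactamase activity was read by LiveBLAzer fluorescence after 2 h at room temperature.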

[7] = p53 small molecule agonists, cell-based qHTS assay with rat liver microsomes (AID 1963578)
How it was run: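 p53RE-bla cells were exposed to compounds together with rat liver microsomes (0.5 mg/mL final) and NADPH (0.5 mg/mL final) for 16 h at 37 C, then read by LiveBLAzer beta-lactamase fluorescence after 2 h at room temperature.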

[8] = p53 small molecule agonists, cell-based qHTS assay with human liver microsomes: qHTS cell viability counter screen (AID 1963579); further: nearly all actives have a fitted effect of over 45% in size
How it was run: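 p53RE-bla cells (4,000/well) were pre-incubated 5 h at 37 C, then given compounds in DMSO plus human liver microsomes (0.5 mg/mL final) and NADPH (0.5 mg/mL final) for 16 h at 37 C. Viability was read by CellTiter-Glo luminescence.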

[9] = p53 small molecule agonists, cell-based qHTS assay with rat liver microsomes: qHTS cell viability counter screen (AID 1963580); further: nearly all actives have a fitted effect of over 45% in size
How it was run: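 Luminescent ATP readout (CellTiter-Glo, 30 min at room temperature) reports viability of p53RE-bla HCT-116 cells after 16 h at 37 C with test compounds under metabolic activation by rat liver microsomes and NADPH at 0.5 mg/mL final each.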

[10] = molecular target: 5-hydroxytryptamine receptor 2A (Homo sapiens) (UniProt P28223); experiment: 5-hydroxytryptamine receptor 2A (HTR2A) small molecule antagonists, cell-based qHTS assay (AID 1963586); further: nearly all actives have a fitted effect of over 45% in size
Sequence of 5-hydroxytryptamine receptor 2A (Homo sapiens) (P28223 whole entry, looked up): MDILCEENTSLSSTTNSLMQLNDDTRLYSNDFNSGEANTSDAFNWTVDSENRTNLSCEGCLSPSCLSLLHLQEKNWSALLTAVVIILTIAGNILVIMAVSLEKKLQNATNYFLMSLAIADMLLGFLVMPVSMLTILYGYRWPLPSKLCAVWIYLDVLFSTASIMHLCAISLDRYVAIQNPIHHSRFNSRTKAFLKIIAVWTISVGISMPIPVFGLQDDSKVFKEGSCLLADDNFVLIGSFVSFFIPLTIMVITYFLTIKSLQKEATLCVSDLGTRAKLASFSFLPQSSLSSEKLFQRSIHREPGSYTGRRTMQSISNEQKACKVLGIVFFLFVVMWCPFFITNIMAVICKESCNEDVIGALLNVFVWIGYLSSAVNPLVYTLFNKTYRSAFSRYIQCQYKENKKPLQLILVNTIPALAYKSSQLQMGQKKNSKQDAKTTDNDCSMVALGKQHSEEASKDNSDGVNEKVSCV
How it was run: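 CHO cells stably expressing human HTR2A were plated for 18 h at 37 C, then loaded with calcium dye for 1 h. Compounds were preincubated 5 min at room temperature before DOI (4 nM solution) was added. Kinetic fluorescence was read for 3 min.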

[11] = molecular target: 5-hydroxytryptamine receptor 2A (Homo sapiens) (UniProt P28223); experiment: 5-hydroxytryptamine receptor 2A (HTR2A) small molecule agonists, cell-based qHTS assay (AID 1963587); further: nearly all actives have a fitted effect of over 30% in size
How it was run: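 HTR2A-CHO cells, plated 18 h at 37 C/5% CO2, dye-loaded 1 h at 37 C; compounds in DMSO added by pin tool (agonist mode). Intracellular calcium flux read as kinetic fluorescence on FDSS over 2 min at 1 s intervals.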

[12] = molecular target: Muscarinic acetylcholine receptor M1 (Homo sapiens) (UniProt P11229); experiment: Cholinergic receptor muscarinic 1 (CHRM1) small molecule antagonists, cell-based qHTS assay (AID 1963588); further: nearly all actives have a fitted effect of over 40% in size
Sequence of Muscarinic acetylcholine receptor M1 (Homo sapiens) (P11229 whole entry, looked up): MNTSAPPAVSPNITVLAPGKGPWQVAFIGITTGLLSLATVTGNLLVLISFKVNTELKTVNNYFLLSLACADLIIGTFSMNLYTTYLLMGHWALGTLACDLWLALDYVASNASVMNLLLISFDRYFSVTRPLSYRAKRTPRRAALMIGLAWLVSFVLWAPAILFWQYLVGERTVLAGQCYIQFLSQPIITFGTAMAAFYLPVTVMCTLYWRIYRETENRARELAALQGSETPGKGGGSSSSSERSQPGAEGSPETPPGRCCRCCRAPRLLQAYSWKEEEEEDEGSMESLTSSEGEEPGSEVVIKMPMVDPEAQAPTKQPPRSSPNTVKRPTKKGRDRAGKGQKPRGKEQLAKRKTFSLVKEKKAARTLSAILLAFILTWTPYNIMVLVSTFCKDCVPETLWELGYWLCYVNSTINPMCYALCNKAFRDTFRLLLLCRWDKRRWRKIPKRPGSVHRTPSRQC
How it was run: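 Compounds were tested at 15 concentrations in three independent runs. Dye-loaded CHRM1-CHO cells were exposed 5 min at room temperature before stimulation by acetylcholine added at 50nM. Intracellular calcium was read kinetically on FDSS for 3 min.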

[13] = molecular target: Muscarinic acetylcholine receptor M1 (Homo sapiens) (UniProt P11229); experiment: Cholinergic receptor muscarinic 1 (CHRM1) small molecule agonists, cell-based qHTS assay (AID 1963589); further: nearly all actives have a fitted effect of over 35% in size
How it was run: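 Homogeneous fluorescence calcium flux, agonist mode. Human M1-expressing CHO cells; compound dosed at 15 concentrations, three independent runs; signal sampled every 1 sec.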

[14] = cAMP Responsive Elements (CRE) small molecule agonists, cell-based qHTS assay (AID 1963590)
How it was run: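 HEK 293T cells stably bearing CRE-bla were plated at 2,000 cells per well and rested 18 h. Compounds, positive controls or DMSO were added for 3 h at 37 C. LiveBLAzer B/G substrate was then loaded for 2 h at room temperature.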

[15] = cAMP Responsive Elements (CRE) small molecule antagonists, cell-based qHTS assay (AID 1963591; active means well fitted inhibition curve with a large enough effect in the signal ratio in the repeat runs, not every such curve was filed as active; the % refers to the signal ratio)
How it was run: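 First, CRE-bla HEK293T cells settled 18 h at 37 C. Next, compound and 0.25 uM final NKH477 were applied for 3 h. Last, LiveBLAzer B/G substrate was loaded for 2 h at room temperature.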

[16] = molecular target: Beta-2 adrenergic receptor (Homo sapiens) (UniProt P07550); experiment: Adrenergic beta2 receptor (ADRB2) small molecule antagonists, cell-based qHTS assay (AID 1963592); further: series mostly up to about 92 µM; nearly all actives have a fitted effect of over 50% in size
Sequence of Beta-2 adrenergic receptor (Homo sapiens) (P07550 whole entry, looked up): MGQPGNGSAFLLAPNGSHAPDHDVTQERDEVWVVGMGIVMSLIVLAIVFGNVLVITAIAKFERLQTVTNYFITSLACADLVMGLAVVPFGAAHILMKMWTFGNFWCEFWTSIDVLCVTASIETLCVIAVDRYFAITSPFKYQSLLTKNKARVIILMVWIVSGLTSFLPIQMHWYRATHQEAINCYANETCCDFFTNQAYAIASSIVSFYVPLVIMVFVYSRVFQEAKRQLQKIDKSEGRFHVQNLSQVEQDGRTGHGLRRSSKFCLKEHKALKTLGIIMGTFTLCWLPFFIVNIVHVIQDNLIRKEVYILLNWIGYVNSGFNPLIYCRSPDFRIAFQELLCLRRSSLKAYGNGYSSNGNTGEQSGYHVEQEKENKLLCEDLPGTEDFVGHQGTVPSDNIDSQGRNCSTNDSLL
How it was run: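 Assay format: CHO-ADRB2 cells, 18-20hr seeding at 37C/5% CO2, then compound plus 1nM isoproterenol agonist mix for 0.5hr RT. Homogeneous time-resolved fluorescence cAMP detection after 1hr, expressed as 665/615 nm ratio.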

[17] = molecular target: Beta-2 adrenergic receptor (Homo sapiens) (UniProt P07550); experiment: Adrenergic beta2 receptor (ADRB2) small molecule agonists, cell-based qHTS assay (AID 1963593);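 further: CHO cells stably overexpressing human ADRB2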
How it was run: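 CHO cells stably over-expressing ADRB2 were plated overnight at 37C, then dosed with compounds plus a stimulation mix containing 100uM IBMX and 25uM Ro-20-1724 for 0.5hr at room temperature. cAMP was measured by HTRF competition, 1hr.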

[18] = molecular target: D(2) dopamine receptor (Homo sapiens) (UniProt P14416); experiment: Dopamine D2 receptor (DRD2) small molecule antagonists, cell-based qHTS assay (AID 1963595; active means well fitted inhibition curve with a large enough effect in the signal ratio in the repeat runs, with a control signal flat; the % refers to the signal ratio)
Sequence of D(2) dopamine receptor (Homo sapiens) (P14416 whole entry, looked up): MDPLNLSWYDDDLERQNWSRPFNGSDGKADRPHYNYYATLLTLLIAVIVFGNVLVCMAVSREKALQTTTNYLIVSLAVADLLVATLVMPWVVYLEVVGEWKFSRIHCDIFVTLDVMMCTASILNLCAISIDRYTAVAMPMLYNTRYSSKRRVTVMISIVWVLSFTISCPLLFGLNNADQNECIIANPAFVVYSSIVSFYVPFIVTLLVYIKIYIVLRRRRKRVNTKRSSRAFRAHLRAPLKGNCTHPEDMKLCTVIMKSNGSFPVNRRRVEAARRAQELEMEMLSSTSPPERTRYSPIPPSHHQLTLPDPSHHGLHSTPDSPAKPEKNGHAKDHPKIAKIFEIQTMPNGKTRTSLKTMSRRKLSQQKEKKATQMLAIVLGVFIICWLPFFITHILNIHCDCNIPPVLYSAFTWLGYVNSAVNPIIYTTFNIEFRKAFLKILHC
How it was run: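 Cells were plated and grown for 24 h at 37 °C. Ro20-1724 (0.1 mM final) went in first, then compound for 10 min. NKH477 (200 nM) with quinpirole (12 nM) followed for 30 min at RT, then HTRF detection reagents for 1 h.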

[19] = molecular target: D(2) dopamine receptor (Homo sapiens) (UniProt P14416); experiment: Dopamine D2 receptor (DRD2) small molecule agonists, cell-based qHTS assay (AID 1963594); further: nearly all actives have a fitted effect of over 35% in size
How it was run: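 HEK293 cells stably expressing DRD2 were cultured 24 h at 37 C, then given Ro20-1724 (0.1 mM final) and compounds for 10 min at room temperature. NKH477 (200nM) was then added for 30 min. cAMP was read by HTRF.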

[20] = p53 small molecule agonists, cell-based qHTS assay: qHTS cell viability counter screen (AID 1963581); further: nearly all actives have a fitted effect of over 45% in size
How it was run: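 ATP content measured by luminescence in HCT-116 p53RE-bla cells treated 16 h at 37 C, same wells as the reporter screen.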
On the % scale 0 is the no-effect control and ±100 the full control effect.

CCCCCCCCCCCCCCBr
inactive: Potency [1] | Potency [2] | Potency [3] | outcome [4] | outcome [5] | Potency [6] | Potency [7] | Potency [8] | Potency [9] | Potency [10] | Potency [11] | Potency [12] | Potency [13] | Potency [14] | Potency [15] | Potency [16] | Potency [17] | Potency [18]

CCO[Si](CC)(OCC)OCC
inactive: Potency [1] | Potency [2] | Potency [3] | outcome [4] | outcome [5] | Potency [6] | Potency [7] | Potency [8] | Potency [9] | Potency [10] | Potency [11] | Potency [12] | Potency [13] | Potency [14] | Potency [15] | Potency [16] | Potency [17] | Potency [19] | Potency [18]

CC1(C)C(=O)N(CO)C(=O)N1CO
inactive: Potency [1] | Potency [2] | Potency [3] | outcome [4] | outcome [5] | Potency [6] | Potency [7] | Potency [8] | Potency [9] | Potency [10] | Potency [11] | Potency [12] | Potency [13] | Potency [14] | Potency [15] | Potency [16] | Potency [18]

C#C[C@]1(OC(C)=O)CC[C@H]2[C@@H]3CCC4=C[C@@H](OC(C)=O)CC[C@@H]4[C@H]3CC[C@@]21C
inactive: Potency [1] | Potency [2] | Potency [3] | outcome [4] | outcome [5] | Potency [6] | Potency [7] | Potency [8] | Potency [9] | Potency [20] | Potency [14] | Potency [16] | Potency [19] | Potency [18]

O=S(O)O
inactive: activity change, negative = cytotoxicity [1] -0.591% [at 19 µM] | activity, positive = activation [2] -3.64% [at 19 µM] | activity change [3] -0.296% [at 11.8 µM, active compounds read high] | activation [4] -3.75% [at 15.8 µM] | activation [5] -0.558% [at 11.8 µM] | activation [6] 4.55% [at 13.5 µM] | activation [7] -0.532% [at 13.6 µM] | activity change, negative = cytotoxicity [8] -0.784% [at 13.5 µM] | activity change, negative = cytotoxicity [9] 11.9% [at 13.5 µM] | activity, negative = inhibition [10] -15% [at 12.7 µM] | activation [11] 4.7% [at 15.9 µM] | activity, negative = inhibition [12] 27.3% [at 12.6 µM] | activation [13] 0.709% [at 15.8 µM] | activation [14] 1.33% [at 19 µM] | activity change, negative = inhibition [15] 0.0539% [at 18.9 µM] | Potency [17] | activation [19] 2.66% [at 19 µM] | activity change, negative = inhibition [18] -0.433% [at 18.9 µM]
